# In PubChem BioAssay (NCI):
# About 79,000 compounds went through this panel and 15% of them were active in at least one assay; those are over-represented in the sample as a whole. Values without a mark were called inactive. Calls of active or inactive are those of the source. No stated cut-off is given here; in the data, active means growth inhibition above about 70%; inactive means the rest.
# How the values were obtained:
# [1] = NCI Yeast Anticancer Drug Screen. Data for the rad50 strain (AID 155);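 further: 0% = growth of vehicle-only cultures of the same strain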; conditions: S. cerevisiae rad50 strain growth inhibition; at 50.0 µM; hits give high values
# Outline: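 Cells are treated with compound, grown, and their growth is then scored against vehicle-only cultures of the same repair-deficient yeast strain.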
# [2] = NCI Yeast Anticancer Drug Screen. Data for the mec2-1 strain (AID 157); conditions: S. cerevisiae mec2-1 strain, at 50.0 µM, hits give high values
# Outline: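 Compounds were applied to mec2-1 yeast cells. Their growth was then compared with that of vehicle-treated cultures to give growth inhibition.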
# [3] = NCI Yeast Anticancer Drug Screen. Data for the sgs1 mgt1 strain (AID 161);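 further: 0% = growth of cultures given vehicle only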; conditions: S. cerevisiae sgs1 mgt1 strain, at 50.0 µM, hits give high values
# Outline: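 Compounds are added to genetically altered yeast, and growth is compared with cultures given vehicle alone to give percent inhibition.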
# [4] = NCI Yeast Anticancer Drug Screen. Data for the cln2 rad14 strain (AID 165);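 further: 0% = growth equal to vehicle treated cultures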; conditions: S. cerevisiae cln2 rad14 strain, at 50.0 µM, hits give high values
# Outline: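 Strain: cln2 rad14 yeast, altered in cell cycle control and DNA damage repair. Read-out: growth inhibition vs vehicle.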
# [5] = NCI Yeast Anticancer Drug Screen. Data for the mlh1 rad18 strain (AID 175); conditions: S. cerevisiae mlh1 rad18 strain growth inhibition; at 50.0 µM; hits give high values
# Outline: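 A repair-deficient yeast strain is exposed to test compound, and growth is scored relative to vehicle-treated controls.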
# [6] = NCI Yeast Anticancer Drug Screen. Data for the bub3 strain (AID 167); conditions: S. cerevisiae bub3 mutant strain, at 50.0 µM, hits give high values
# Outline: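 Part of a panel of yeast mutants defective in DNA damage repair or cell cycle regulation. Each strain is grown with compound, and inhibition is calculated relative to solvent-treated cultures.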
Compound,growth inhibition [1],growth inhibition [2],growth inhibition [3],growth inhibition [4],growth inhibition [5],growth inhibition [6]
COC1CCC2NCCNC2C1 (stereo not given),6.35%,-6%,-9.85%,-22.9%,2.5%,–
O=C(O)CCc1ccc(NP(=O)(Oc2ccccc2)N(CCCl)CCCl)cc1 (stereo not given),8.05%,6.65%,15.1%,14.7%,-20.2%,–
O=C(O)C(O)c1ccc(Cl)cc1 (stereo not given),17.7%,-0.65%,-14.8%,-15.1%,11.2%,–
NC1=Nc2ccccc2Sc2ccccc21,-19.2%,-38.8%,-44.5%,2.5%,-33.8%,–
O=C1NC(=O)C(Cc2cccc(Cl)c2)C(=O)N1,15.1%,-6.9%,-15.8%,-8.05%,-36%,–
Nc1ccc([N+](=O)[O-])cc1,-11.2%,2.8%,-14.9%,-6.55%,-1%,–
O=C=Nc1ccc(Cl)cc1,-10.2%,-14.9%,-8.3%,-21.4%,-15.9%,–
CN=NNc1nc[nH]c1C(N)=O,23.9%,32.2%,25.2%,–,40.5%,3.85%
FC(F)(F)[S-].FC(F)(F)[S-].[C-]#[O+].[C-]#[O+].[C-]#[O+].[C-]#[O+].[C-]#[O+].[C-]#[O+].[C-]#[O+].[C-]#[O+].[Mn].[Mn],99.3% (active),99.6% (active),99.7% (active),99% (active),99.3% (active),–
O=C([CH-]C(=O)c1ccccc1)c1ccccc1.O=C([CH-]C(=O)c1ccccc1)c1ccccc1.[OH-].[OH-].[Ti+4],6.25%,-9.65%,-6.85%,–,8.7%,36.9%
O=C(O)c1ccccc1/C=N\NC(=S)NC1CN2CCC1CC2 (stereo not given),9.45%,6.25%,6.85%,-0.5%,-18.6%,–
O=c1cc(CCl)occ1O,7.35%,19.5%,20.6%,-5.75%,15.1%,–
CC1[N-]C(/C=N/O)NC(C)N1.CC1[N-]C(/C=N/O)NC(C)N1.[Br][Ni+2][Br] (stereo not given),-14.9%,-10%,-22.3%,-19%,-15.7%,–
COc1cccc2c1C(=O)c1c(O)c3c(c(O)c1C2=O)C[C@@](O)(C(=O)CO)C[C@@H]3OC1CC(N2CCOCC2C#N)C(O)C(C)O1 (stereo not given in full),90.1% (active),91.2% (active),92.4% (active),89.8% (active),91% (active),–
CC(C)(C)c1cc2c(=O)o[s+]3oc(=O)c(c1)c23,10.2%,-8.75%,–,1.35%,14.8%,6.15%
O=C(O)/C=C/C(=O)O.[Ni],-13.8%,-21.6%,–,-45.5%,0.5%,0.35%
COc1c(O)cc2c(c1OC)-c1ccc(SC)c(=O)cc1C(NC(C)=O)CC2 (stereo not given),10.4%,-9.4%,4.95%,–,23.9%,1.95%
CC12CCC(OC3OC(CO)C(O)C(O)C3O)C=C1CCC1C2CCC2(C)C(c3ccc(=O)oc3)CCC12 (stereo not given),62.5%,60%,–,35.2%,45.6%,61.2%
CC(N)Cc1c[nH]c2ccccc12 (stereo not given),2.9%,-22.2%,–,20.6%,12.8%,-1.75%
CC(Br)[N+](=O)[O-] (stereo not given),28.8%,4.9%,–,13.8%,5.35%,-8.7%

Compound,growth inhibition [1],growth inhibition [2],growth inhibition [3],growth inhibition [4],growth inhibition [5],growth inhibition [6]
NCC(Cc1ccccc1)P(=O)(O)O (stereo not given),-23.8%,-28.6%,–,-42.3%,-22.8%,-28.1%
C=C(C)c1ccccc1 (tested in a mixture with another compound),28%,9.05%,–,-8.8%,10.6%,-3.2%
O=c1oc2cc(O)ccc2c(O)c1C(c1ccc2ccccc2c1)c1c(O)c2ccc(O)cc2oc1=O,8.65%,31.2%,–,35.8%,-17.4%,17.2%
CCCCOCCOC(=O)CCl,9.1%,-21.1%,–,-14.8%,14.8%,-4.95%
C=C(Nc1nc2ccc(C)cc2s1)C(=O)C(CC)C(=O)C(CC)CC1C(=O)NC(=O)NC1=O (stereo not given),-23.4%,-13.6%,–,-31.8%,-0.2%,-32.6%
CCCCCCCCCCCCCCCC[As](=O)(O)CCCCCCCCCCCCCCCC,-6.35%,13.7%,–,4.25%,8.55%,7.2%
CC12CCC3C4CCC(=O)C=C4CCC3C1CC1CC(=O)OC12 (stereo not given),-4.15%,1%,–,-7.95%,-2.8%,11.7%
Nc1nc(=S)nc(N)[nH]1,21.6%,11.2%,–,-18.5%,-2.5%,14.6%
O=C=Nc1ccc(Br)cc1,25.6%,11.6%,–,-17.2%,29.4%,23.9%
N#Cc1cccnc1,4.75%,-4.15%,–,5.6%,2.75%,9.05%
COc1ccc2c(c1OC(C)=O)-c1cc(OC(C)=O)cc3c1C(C2)NCC3 (stereo not given),11.7%,-4%,–,6.65%,4.4%,1.9%
O=C(O)C1CCCN1[N+](=O)[O-] (stereo not given),-21.7%,-5.95%,–,-12.9%,-8.15%,-5.55%
CC(=O)[CH-]C(C)=O.O=[N+]([O-])O.[NH-]C1CCCCC1[NH-].[Pt+4] (stereo not given),97.2% (active),98.5% (active),–,98% (active),94.8% (active),98.8% (active)
COc1cc2c(c(OC)c1OC)-c1ccc(SC)c(=O)cc1[C@@H](NC(C)=O)CC2,-12.4%,-16.9%,-19.1%,–,-7.3%,-27.4%
O=c1[nH]c(=O)c2[nH]c(N=Nc3ccc(N(CCCl)CCCl)cc3)nc2[nH]1,20.9%,6.1%,–,38.1%,17.6%,10.7%
O=C(CC(=O)c1ccccc1)c1ccccc1.O=C(CC(=O)c1ccccc1)c1ccccc1.[Pd],20.5%,4.9%,6.7%,–,19.8%,6.05%
CCCCN(CCCC)C(=O)C1C=C2c3cccc4[nH]cc(c34)CC2N(C)C1 (stereo not given),-0.85%,-1.3%,–,-13.2%,37.4%,6.65%
CCC1([N+](=O)[O-])COP(=O)(NCc2ccncc2)OC1 (stereo not given),8.4%,-8.4%,–,10.6%,12.3%,-5.6%
Cc1ccc([NH-])c([NH-])c1.[Cl][Pt+2][Cl],22.1%,0.25%,–,12.3%,13.7%,-2.85%
CC(=O)OC(C[N+](=O)[O-])C(Cl)(Cl)Cl (stereo not given),5.7%,3.25%,–,-0.7%,2.95%,8.4%
